Source: PubChem BioAssay (Tox21)
Results filed as inconclusive are left out. The source made the active and inactive calls. Unless noted, the call rests on the fitted dose curve; in most records, active means well fitted curve in the direction sought with a large enough effect in the repeat runs; inconclusive means weak or mixed curves; inactive means no such curve, though single readings can be large; an effect the other way counts as inactive or inconclusive.

Experiments:
[1] = qHTS assay to identify small molecule antagonists of the sonic hedgehog signaling (Shh) pathway - cell viability counter screen (AID 1259367); further: nearly all actives have a fitted effect of over 55% in size
Summary of the method: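 After a 4 hr settling period, 3T3 Gli1-Luc cells were treated with DMSO-dissolved chemicals and conditioned medium, kept 24 hr at 37C in 5% CO2, and assayed for viability by CellTiter-Fluor fluorescence following 1 hr reagent incubation.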

[2] = qHTS assay to identify small molecule agonists of the sonic hedgehog signaling (Shh) pathway (AID 1259368; calls by dose curve;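 further: NIH/3T3-derived 3T3Gli1-Luc cells carrying a stable Gli1-driven firefly luciferase reporter; series mostly up to about 92 µM; nearly all actives have a fitted effect of over 15% in size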)
Summary of the method: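 NIH/3T3-derived 3T3Gli1-Luc cells with stably integrated Gli1-driven firefly luciferase, 2,000 cells/well, compounds added after 4 hr. Incubated 24 hr at 37C, 5% CO2; luminescence read after 30 min with luciferase reagent at room temperature.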

[3] = qHTS assay to identify small molecule antagonists of the sonic hedgehog signaling (Shh) pathway (AID 1259369; calls by dose curve; further: nearly all actives have a fitted effect of over 45% in size)
Summary of the method: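 NIH/3T3-derived Gli1-Luc reporter cells plated 4 h, dosed with compound, then stimulated with conditioned medium for 24 h at 37 C. Firefly luciferase luminescence read after 30 min with detection reagent at room temperature.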

[4] = biological target: Estrogen receptor beta (Homo sapiens) (UniProt Q92731); assay: qHTS assay to identify small molecule agonists of the estrogen receptor beta (ER-beta) signaling pathway (AID 1259377; active means well fitted activation curve with a large enough effect in the signal ratio in the repeat runs, not every such curve was filed as active; the % refers to the signal ratio)
Chain of Estrogen receptor beta (Homo sapiens) (Q92731 whole entry, looked up): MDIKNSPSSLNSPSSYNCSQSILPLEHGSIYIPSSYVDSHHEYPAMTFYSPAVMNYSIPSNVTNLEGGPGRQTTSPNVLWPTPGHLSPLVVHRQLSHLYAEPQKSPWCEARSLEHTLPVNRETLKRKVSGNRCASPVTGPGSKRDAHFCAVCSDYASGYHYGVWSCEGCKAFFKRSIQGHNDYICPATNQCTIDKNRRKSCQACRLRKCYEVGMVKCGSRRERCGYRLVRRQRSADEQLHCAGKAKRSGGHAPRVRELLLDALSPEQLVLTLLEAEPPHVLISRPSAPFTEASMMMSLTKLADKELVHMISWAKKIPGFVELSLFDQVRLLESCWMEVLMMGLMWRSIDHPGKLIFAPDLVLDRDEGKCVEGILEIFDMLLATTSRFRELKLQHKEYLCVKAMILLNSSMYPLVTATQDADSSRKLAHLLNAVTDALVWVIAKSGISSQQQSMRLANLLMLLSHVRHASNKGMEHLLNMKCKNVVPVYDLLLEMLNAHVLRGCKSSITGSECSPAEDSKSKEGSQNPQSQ
Summary of the method: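 Ratiometric beta-lactamase FRET read-out came after 2 h substrate loading at room temperature. It followed 16 h compound treatment at 37C of GripTite HEK293T cells carrying a UAS-bla reporter, plated in 2% charcoal-stripped FBS medium.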

[5] = qHTS assay to identify small molecule agonists of the androgen receptor (AR) signaling pathway in the presence of an antagonist - cell viability counter screen (AID 1259379);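 further: MDA-kb2 human breast cancer cells carrying an MMTV luciferase reporter; series mostly up to about 92 µM; nearly all actives have a fitted effect of over 25% in size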
Summary of the method: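 MDA-kb2 cells (MMTV-luciferase, AR/GR), 3,000/well, 5 h attachment, then 3.0 µM nilutamide (final) and compounds at 15 concentrations. Viability by CellTiter-Fluor fluorescence after 16 h at 37 °C, 0% CO2, in the reporter wells.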

[6] = qHTS assay to identify small molecule agonists of the estrogen receptor beta (ER-beta) signaling pathway - cell viability counter screen (AID 1259380); further: nearly all actives have a fitted effect of over 30% in size
Summary of the method: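 ER-beta-UAS-bla HEK293T cells in medium with 2% charcoal-stripped FBS, pre-incubated 6 hr, then treated 16 hr at 37C. Cytotoxicity read in the same wells by CellTiter-Glo luminescence after 30 min at room temperature.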

[7] = biological target: Androgen receptor (Homo sapiens) (UniProt P10275); assay: qHTS assay to identify small molecule agonists of the androgen receptor (AR) signaling pathway in the presence of an antagonist (AID 1259381; calls by dose curve; further: nearly all actives have a fitted effect of over 15% in size)
Chain of Androgen receptor (Homo sapiens) (P10275 whole entry, looked up): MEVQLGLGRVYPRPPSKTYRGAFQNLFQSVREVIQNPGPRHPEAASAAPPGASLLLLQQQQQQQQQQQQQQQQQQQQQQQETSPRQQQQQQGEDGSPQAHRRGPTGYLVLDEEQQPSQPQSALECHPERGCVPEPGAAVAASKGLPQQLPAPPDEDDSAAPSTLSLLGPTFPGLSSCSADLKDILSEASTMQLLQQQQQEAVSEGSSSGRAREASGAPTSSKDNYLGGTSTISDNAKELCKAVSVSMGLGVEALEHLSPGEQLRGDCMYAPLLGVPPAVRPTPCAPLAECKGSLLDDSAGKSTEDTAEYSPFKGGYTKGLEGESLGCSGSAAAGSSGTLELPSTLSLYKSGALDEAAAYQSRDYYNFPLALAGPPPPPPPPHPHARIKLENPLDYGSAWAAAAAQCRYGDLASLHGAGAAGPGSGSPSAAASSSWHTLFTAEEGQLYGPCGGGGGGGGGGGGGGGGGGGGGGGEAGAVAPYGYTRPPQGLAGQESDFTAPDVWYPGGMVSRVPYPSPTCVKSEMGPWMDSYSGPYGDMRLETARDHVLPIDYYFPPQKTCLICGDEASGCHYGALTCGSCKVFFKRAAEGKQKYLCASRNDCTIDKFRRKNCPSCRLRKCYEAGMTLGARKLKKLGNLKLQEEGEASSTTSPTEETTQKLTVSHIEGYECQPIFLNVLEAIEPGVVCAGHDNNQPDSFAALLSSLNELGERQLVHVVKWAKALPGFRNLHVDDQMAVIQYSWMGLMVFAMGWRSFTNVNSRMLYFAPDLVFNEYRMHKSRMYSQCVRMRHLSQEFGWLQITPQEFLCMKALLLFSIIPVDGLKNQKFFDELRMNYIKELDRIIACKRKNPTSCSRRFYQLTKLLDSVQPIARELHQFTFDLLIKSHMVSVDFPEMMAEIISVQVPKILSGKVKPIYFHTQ
Summary of the method: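 MDA-kb2 cells carrying MMTV-luciferase (AR/GR responsive), 3,000 cells/well, co-treated with 3.0 uM nilutamide final. Compounds at 15 concentrations, 16 hr at 37C without CO2. Luciferase luminescence read after 30 min with ONE-Glo.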

[8] = qHTS assay to identify small molecule antagonists of the estrogen receptor beta (ER-beta) signaling pathway - cell viability counter screen (AID 1259382); further: series mostly up to about 92 µM; nearly all actives have a fitted effect of over 55% in size
Summary of the method: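 ER-beta-UAS-bla HEK293T cells in 2% charcoal-stripped FBS medium, treated with compound plus 1 nM 17-beta-estradiol for 16 h at 37C. Viability read by CellTiter-Glo luminescence after 30 min at room temperature in the same wells.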

[9] = biological target: Estrogen receptor (Homo sapiens) (UniProt P03372); assay: qHTS assay to identify small molecule agonists of the estrogen receptor alpha (ER-alpha) signaling pathway in the presence of an antagonist (AID 1259383; calls by dose curve; further: top concentration of the series differs between compounds; nearly all actives have a fitted effect of over 15% in size)
Chain of Estrogen receptor (Homo sapiens) (P03372 whole entry, looked up): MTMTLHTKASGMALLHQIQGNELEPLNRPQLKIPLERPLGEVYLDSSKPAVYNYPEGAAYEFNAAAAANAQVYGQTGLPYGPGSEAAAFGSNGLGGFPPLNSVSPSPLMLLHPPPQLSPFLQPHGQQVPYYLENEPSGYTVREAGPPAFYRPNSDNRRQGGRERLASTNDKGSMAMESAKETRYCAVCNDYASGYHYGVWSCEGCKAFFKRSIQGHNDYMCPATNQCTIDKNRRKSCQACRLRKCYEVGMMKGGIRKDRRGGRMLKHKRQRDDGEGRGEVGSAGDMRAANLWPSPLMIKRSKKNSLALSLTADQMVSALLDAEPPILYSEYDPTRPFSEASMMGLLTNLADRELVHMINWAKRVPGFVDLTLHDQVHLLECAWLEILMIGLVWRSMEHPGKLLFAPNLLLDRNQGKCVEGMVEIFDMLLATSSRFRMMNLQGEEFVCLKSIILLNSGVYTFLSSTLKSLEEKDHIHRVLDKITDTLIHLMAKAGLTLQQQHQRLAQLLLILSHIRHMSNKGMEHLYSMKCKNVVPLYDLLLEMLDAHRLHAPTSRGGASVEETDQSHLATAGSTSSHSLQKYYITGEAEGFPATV
Summary of the method: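 VM7Luc4E2 cells express endogenous full-length ER-alpha with an ERE-luciferase reporter and were hormone-deprived for 5 days. Compounds at 15 concentrations were added with 10.0nM ICI-182,780 for 22hr at 37C. Luminescence was read with ONE-Glo.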

[10] = qHTS assay to identify small molecule agonists or antagonists of the thyroid stimulating hormone receptor (TSHR) signaling pathway - wild type cell line counter screen (AID 1259384; calls by dose curve)
Summary of the method: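 Wild-type HEK293 cells were plated 18 h at 37 C/5% CO2, pin-dosed with compound plus Ro20-1724 medium, held 30 min at room temperature, then given cAMP-d2 and anti-cAMP-cryptate; fluorescence was read after 1 h. Fifteen concentrations, triplicate.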

[11] = biological target: Thyrotropin receptor (Homo sapiens) (UniProt P16473); assay: qHTS assay to identify small molecule antagonists of the thyroid stimulating hormone receptor (TSHR) signaling pathway (AID 1259385; calls by dose curve; further: nearly all actives have a fitted effect of over 20% in size)
Chain of Thyrotropin receptor (Homo sapiens) (P16473 whole entry, looked up): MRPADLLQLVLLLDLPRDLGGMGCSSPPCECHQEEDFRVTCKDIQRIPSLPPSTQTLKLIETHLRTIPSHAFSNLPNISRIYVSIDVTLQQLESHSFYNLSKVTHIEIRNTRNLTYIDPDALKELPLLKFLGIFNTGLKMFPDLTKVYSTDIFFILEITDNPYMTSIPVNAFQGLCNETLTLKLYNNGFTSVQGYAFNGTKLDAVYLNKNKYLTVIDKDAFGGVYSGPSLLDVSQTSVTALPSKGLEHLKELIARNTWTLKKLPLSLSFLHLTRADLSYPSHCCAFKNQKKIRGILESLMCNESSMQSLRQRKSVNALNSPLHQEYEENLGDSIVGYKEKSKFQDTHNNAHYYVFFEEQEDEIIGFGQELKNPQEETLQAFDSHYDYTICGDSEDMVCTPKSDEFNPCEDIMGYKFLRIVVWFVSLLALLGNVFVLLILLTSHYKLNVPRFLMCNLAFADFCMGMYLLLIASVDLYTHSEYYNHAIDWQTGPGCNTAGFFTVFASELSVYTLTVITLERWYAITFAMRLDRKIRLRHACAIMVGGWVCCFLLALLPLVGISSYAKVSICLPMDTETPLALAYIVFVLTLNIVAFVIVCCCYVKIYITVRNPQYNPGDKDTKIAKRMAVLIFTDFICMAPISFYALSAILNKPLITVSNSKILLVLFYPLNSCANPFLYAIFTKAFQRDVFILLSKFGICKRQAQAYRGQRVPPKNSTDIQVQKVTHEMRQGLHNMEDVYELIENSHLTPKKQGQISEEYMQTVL
Summary of the method: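 TSHR-HEK293 cells were plated and held 18 h at 37C/5% CO2, then given compound plus Ro20-1724 and stimulated with TSH at 1.5 ng/mL final. After 30 min at room temperature, cAMP was detected with cAMP-d2/anti-cAMP-cryptate (1 h) by fluorescence.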

[12] = qHTS assay to identify small molecule agonists of the estrogen receptor alpha (ER-alpha) signaling pathway in the presence of an antagonist - cell viability counter screen (AID 1259386);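 further: series mostly up to about 92 µM; cells exposed to compounds for 22 h at 37 °C before the viability read; nearly all actives have a fitted effect of over 30% in size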
Summary of the method: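 Cell viability in VM7Luc4E2 cells (endogenous full-length ER-alpha) measured by CellTiter-Fluor fluorescence in the same wells as the luciferase screen. Cells pre-cultured 5 days in charcoal-stripped serum, then treated 22 h with compounds at 15 concentrations plus 10.0nM ICI-182,780.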

[13] = biological target: Progesterone receptor (Homo sapiens) (UniProt P06401); assay: qHTS assay to identify small molecule agonists of the progesterone receptor (PR) signaling pathway (AID 1346784; calls by dose curve; further: nearly all actives have a fitted effect of over 30% in size)
Chain of Progesterone receptor (Homo sapiens) (P06401 whole entry, looked up): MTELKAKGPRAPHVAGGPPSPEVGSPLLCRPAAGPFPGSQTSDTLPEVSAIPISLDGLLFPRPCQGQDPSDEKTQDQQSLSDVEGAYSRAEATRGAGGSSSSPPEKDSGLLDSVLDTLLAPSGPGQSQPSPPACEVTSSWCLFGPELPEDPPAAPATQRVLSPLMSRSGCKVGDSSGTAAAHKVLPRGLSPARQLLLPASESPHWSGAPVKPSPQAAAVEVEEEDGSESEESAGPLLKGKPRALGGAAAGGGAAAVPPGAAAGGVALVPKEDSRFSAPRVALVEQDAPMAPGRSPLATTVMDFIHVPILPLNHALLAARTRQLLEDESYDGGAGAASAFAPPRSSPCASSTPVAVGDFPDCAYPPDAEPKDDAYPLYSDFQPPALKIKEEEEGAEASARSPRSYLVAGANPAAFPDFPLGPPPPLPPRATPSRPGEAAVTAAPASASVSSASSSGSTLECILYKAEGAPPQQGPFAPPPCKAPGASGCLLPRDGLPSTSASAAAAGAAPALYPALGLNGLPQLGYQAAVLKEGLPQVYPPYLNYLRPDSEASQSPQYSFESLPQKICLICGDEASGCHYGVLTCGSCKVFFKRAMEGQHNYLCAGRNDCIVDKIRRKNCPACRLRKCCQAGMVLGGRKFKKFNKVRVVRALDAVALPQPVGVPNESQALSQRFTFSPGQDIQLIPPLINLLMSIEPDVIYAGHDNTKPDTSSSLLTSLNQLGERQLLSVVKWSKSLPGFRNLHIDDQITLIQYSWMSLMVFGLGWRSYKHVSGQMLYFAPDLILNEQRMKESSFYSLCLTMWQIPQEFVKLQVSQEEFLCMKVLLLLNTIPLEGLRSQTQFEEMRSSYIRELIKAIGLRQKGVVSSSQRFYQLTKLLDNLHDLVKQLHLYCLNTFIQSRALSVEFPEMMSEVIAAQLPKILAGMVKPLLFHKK
Summary of the method: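 Agonist qHTS: compounds pinned onto 3,000 PR-UAS-bla HEK 293T cells per well in charcoal-stripped serum medium, 16hr at 37C, then beta-lactamase activity measured by LiveBLAzer FRET fluorescence after 2 hours at room temperature.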

[14] = biological target: Progesterone receptor (Homo sapiens) (UniProt P06401); assay: qHTS assay to identify small molecule antagonists of the progesterone receptor (PR) signaling pathway (AID 1346795; active means well fitted inhibition curve with a large enough effect in the signal ratio in the repeat runs, not every such curve was filed as active; the % refers to the signal ratio)
Summary of the method: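 Antagonist mode with agonist R5020 at 1 nM final and 16 hr incubation at 37C. Reporter was beta-lactamase driven by UAS in HEK293T (PR-UAS-bla), 2% charcoal-stripped serum; signal from LiveBLAzer FRET substrate, 2 hr at room temperature.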

[15] = qHTS assay to identify small molecule antagonists of the progesterone receptor (PR) signaling pathway - cell viability counter screen (AID 1346798); further: series mostly up to about 92 µM; nearly all actives have a fitted effect of over 50% in size
Summary of the method: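 Cytotoxicity read as CellTiter-Glo luminescence (30 min, room temperature) in the same wells as the beta-lactamase readout. HEK293T PR-UAS-bla cells in charcoal-stripped 2% FBS received compound and R5020, then 16 h at 37C, 5% CO2.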

[16] = qHTS assay to identify small molecule agonists of the progesterone receptor (PR) signaling pathway - cell viability counter screen (AID 1346799; calls by dose curve; further: nearly all actives have a fitted effect of over 45% in size)
Summary of the method: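 Cytotoxicity measured by CellTiter-Glo luminescence (30 min, RT) in the same wells as the PR beta-lactamase agonist read. Those HEK293T cells had 16 h compound treatment at 37 C in 2% charcoal-stripped FBS medium.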

[17] = qHTS assay to identify small molecule antagonists of the TGF-beta/Smad signaling pathway - cell viability counter screen (AID 1346824); further: nearly all actives have a fitted effect of over 50% in size
Summary of the method: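 SBE-bla HEK 293T cells were plated overnight at 37 C, then given compounds in DMSO plus TGF-beta1 (added as 0.25 ng/mL solution) for 5 hr. After the bla read, CellTiter-Glo was added to the same wells and luminescence read after 30 min at room temperature.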

[18] = biological target: Estrogen receptor beta (Homo sapiens) (UniProt Q92731); assay: qHTS assay to identify small molecule antagonists of the estrogen receptor beta (ER-beta) signaling pathway (AID 1259378; active means well fitted inhibition curve with a large enough effect in the signal ratio in the repeat runs, not every such curve was filed as active; the % refers to the signal ratio)
Summary of the method: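 ER-beta-UAS-bla HEK293T (GripTite) cells in 2% charcoal-stripped FBS medium were preincubated 6 hr at 37C, dosed with compound, then stimulated with 1 nM E2 (final) for 16 hr; beta-lactamase reporter read by B/G FRET fluorescence after 2 hr substrate loading.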

[19] = qHTS assay to identify small molecule agonists of the sonic hedgehog signaling (Shh) pathway - cell viability counter screen (AID 1259366); further: nearly all actives have a fitted effect of over 50% in size
Summary of the method: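 Cytotoxicity counter screen: CellTiter-Fluor reagent added after 23 h compound exposure, then 1 h at 37C and fluorescence read. Cells were 3T3 Gli1-Luc, seeded 2,000 per well and dosed 4 h post-plating.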
On the % scale 0 is the no-effect control and ±100 the full control effect.

CC(=O)CC(=O)OC(C)(C)C
inactive: outcome [1] | outcome [2] | Potency [3] | Potency [4] | outcome [5] | outcome [6] | outcome [7] | outcome [8] | Potency [9] | outcome [10] | outcome [11] | outcome [12] | Potency [13] | Potency [14] | outcome [15] | outcome [16] | outcome [17]

Cc1cc(C)c(C(=O)O)c(C)c1
inactive: outcome [1] | outcome [2] | Potency [3] | Potency [4] | Potency [18] | outcome [5] | outcome [6] | outcome [8] | Potency [9] | outcome [10] | outcome [11] | outcome [12] | Potency [13] | Potency [14] | outcome [15] | outcome [16] | outcome [17]

O=C(Cn1ccnc1[N+](=O)[O-])NCc1ccccc1
inactive: outcome [1] | outcome [2] | Potency [3] | Potency [4] | Potency [18] | outcome [5] | outcome [6] | outcome [8] | outcome [11] | outcome [12] | Potency [13] | Potency [14] | outcome [15] | outcome [16] | outcome [17]

CCNC(=O)NCc1cccc(Cl)c1
inactive: outcome [19] | outcome [1] | outcome [2] | Potency [3] | outcome [5] | Potency [9] | outcome [10] | outcome [11] | outcome [12] | Potency [13] | Potency [14] | outcome [15] | outcome [16] | outcome [17]

CC(C)OC(=O)CCC(=O)OC(C)C
inactive: outcome [19] | outcome [1] | outcome [2] | Potency [4] | Potency [18] | outcome [5] | outcome [6] | outcome [8] | outcome [10] | outcome [11] | outcome [12] | Potency [13] | Potency [14] | outcome [16] | outcome [17]

CC(N)CCCC(C)(C)O (centres undefined)
inactive: outcome [19] | outcome [1] | outcome [2] | Potency [3] | Potency [4] | outcome [5] | outcome [8] | outcome [10] | outcome [11] | outcome [12] | Potency [13] | Potency [14] | outcome [16] | outcome [17]

O=S(=O)(O)c1ccc2c(N=Nc3ccc(S(=O)(=O)O)c4ccccc34)c(O)c(S(=O)(=O)O)cc2c1
inactive: viability change, negative = cytotoxic [19] -12.8% [at 8.39 µM] | viability change, negative = cytotoxic [1] -12.4% [at 8.39 µM] | activity change [2] -2.14% [at 8.39 µM] | activity change, negative = inhibition [3] 39.1% [at 8.39 µM] | activity change, negative = cytotoxicity [5] -15.5% [at 8.39 µM] | activity change, negative = cytotoxicity [6] 3.66% [at 8.39 µM] | activity change, negative = cytotoxicity [8] -3.29% [at 8.39 µM] | cAMP activity change [10] -0.796% [at 8.39 µM] | activity change, negative = inhibition [11] -3.96% [at 8.39 µM] | activation [13] 2.07% [at 8.39 µM] | activity change, negative = inhibition [14] -1.68% [at 8.39 µM] | activity change, negative = cytotoxicity [15] 12.1% [at 8.39 µM] | viability change, negative = cytotoxic [17] 5.53% [at 6.97 µM]

CN(C)CCCO[C@@H]1[C@H]2OC(C)(C)O[C@H]2O[C@@H]1C(O)CO (some centres undefined)
inactive: outcome [19] | outcome [1] | outcome [2] | Potency [3] | outcome [5] | outcome [6] | outcome [8] | Potency [9] | outcome [12] | Potency [13] | Potency [14] | outcome [15] | outcome [16] | outcome [17]
